Reference: PubChem BioAssay (Tox21)
Results filed as inconclusive are left out. Where a call stands in place of a potency, no number is given. The source made the active and inactive calls. Unless noted, the call rests on the fitted dose curve; in most records, active means well fitted curve in the direction sought with a large enough effect in the repeat runs; inconclusive means weak or mixed curves; inactive means no such curve, though single readings can be large; an effect the other way counts as inactive or inconclusive.

Key:
[1] = molecular target: Peroxisome proliferator-activated receptor delta (Homo sapiens) (UniProt Q03181); assay: qHTS assay to identify small molecule agonists of the peroxisome proliferator-activated receptor delta (PPARd) signaling pathway (AID 743212; calls by dose curve;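 further: HEK293H cells with PPARd UAS beta-lactamase reporter GeneBLAzer system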)
Chain of Peroxisome proliferator-activated receptor delta (Homo sapiens) (Q03181 whole entry, looked up): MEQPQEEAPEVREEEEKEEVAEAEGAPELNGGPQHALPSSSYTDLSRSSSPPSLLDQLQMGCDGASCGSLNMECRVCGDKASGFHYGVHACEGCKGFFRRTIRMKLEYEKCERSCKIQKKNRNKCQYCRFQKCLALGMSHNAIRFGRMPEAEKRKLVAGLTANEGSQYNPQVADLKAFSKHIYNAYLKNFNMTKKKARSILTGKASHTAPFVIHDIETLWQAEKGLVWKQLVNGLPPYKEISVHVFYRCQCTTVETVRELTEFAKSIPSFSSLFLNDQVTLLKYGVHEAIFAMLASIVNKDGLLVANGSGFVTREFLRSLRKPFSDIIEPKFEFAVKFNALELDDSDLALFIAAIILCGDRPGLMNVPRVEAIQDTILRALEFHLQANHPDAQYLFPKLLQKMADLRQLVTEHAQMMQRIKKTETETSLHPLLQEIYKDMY
How it was run: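 Beta-lactamase reporter read by fluorescence (LiveBLAzer B/G FRET, 2 h, room temperature). Test agents, in DMSO, incubated at 37 C with PPARd-bla HEK293H cells.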

[2] = qHTS assay to identify small molecule antagonists of the peroxisome proliferator-activated receptor delta (PPARd) signaling pathway - cell viability counter screen (AID 743213); further: nearly all actives have a fitted effect of over 50% in size
How it was run: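 Same-well viability: cells pre-incubated 5 h, dosed with compound plus 300 nM L165041, kept 17 h at 37 C, FRET substrate 2 h RT, then CellTiter-Glo 30 min RT and luminescence.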

[3] = molecular target: Peroxisome proliferator-activated receptor delta (Homo sapiens) (UniProt Q03181); assay: qHTS assay to identify small molecule antagonists of the peroxisome proliferator-activated receptor delta (PPARd) signaling pathway (AID 743215; active means well fitted inhibition curve with a large enough effect in the signal ratio in the repeat runs, not every such curve was filed as active; the % refers to the signal ratio;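 further: cells stimulated with agonist L165041 at 300 nM final during compound exposure; series mostly up to about 62 µM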)
How it was run: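 Agonist L165041 (300 nM final) added with compound to PPARd-bla HEK293H UAS-bla reporter cells; 17 h incubation at 37 C. Read-out: LiveBLAzer FRET substrate, 2 h at room temperature, fluorescence intensity.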

[4] = qHTS assay to identify small molecule agonists of the farnesoid-X-receptor (FXR) signaling pathway - cell viability counter screen (AID 743218); further: nearly all actives have a fitted effect of over 45% in size; further: potency means the concentration at half of the fitted maximal effect
How it was run: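 Viability counter screen in the same wells: CellTiter-Glo luminescence, 30 min room-temperature incubation, measured after the beta-lactamase read. Cells were GeneBLAzer FXR-UAS-bla HEK 293T, compound-treated 16 h at 37C.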

[5] = qHTS assay to identify small molecule antagonists of the farnesoid-X-receptor (FXR) signaling pathway - cell viability counter screen (AID 743221; active means well fitted cell-killing curve with a large enough effect in the repeat runs, not every such curve was filed as active; further: nearly all actives have a fitted effect of over 50% in size)
How it was run: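 Multiplexed counter screen: viability of FXR-bla HEK 293T cells under agonist stimulation by chenodeoxycholic acid (50 uM, final) and test compound for 16 h at 37 C, measured by CellTiter-Glo luminescence in the reporter wells.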

[6] = molecular target: Vitamin D3 receptor (Homo sapiens) (UniProt P11473); assay: qHTS assay to identify small molecule agonists of the vitamin D receptor (VDR) signaling pathway (AID 743222; calls by dose curve)
Chain of Vitamin D3 receptor (Homo sapiens) (P11473 whole entry, looked up): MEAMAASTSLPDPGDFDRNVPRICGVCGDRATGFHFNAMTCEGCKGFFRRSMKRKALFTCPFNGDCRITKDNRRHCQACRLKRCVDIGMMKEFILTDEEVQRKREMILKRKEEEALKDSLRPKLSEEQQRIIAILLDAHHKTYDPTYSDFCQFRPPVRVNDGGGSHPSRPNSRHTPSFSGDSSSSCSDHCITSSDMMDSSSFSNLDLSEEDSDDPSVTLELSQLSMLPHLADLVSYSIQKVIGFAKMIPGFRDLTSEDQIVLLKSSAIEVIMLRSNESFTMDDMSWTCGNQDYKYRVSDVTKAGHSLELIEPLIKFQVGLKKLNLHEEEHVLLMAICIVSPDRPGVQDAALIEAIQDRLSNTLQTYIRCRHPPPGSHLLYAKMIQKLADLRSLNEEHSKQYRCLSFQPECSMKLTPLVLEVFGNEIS
How it was run: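 Agonist mode, beta-lactamase reporter: fluorescence from LiveBLAzer B/G FRET substrate (2 h, room temperature) read after 16 h compound treatment at 37 C of VDR-bla cells, which were pre-incubated 4 h after seeding.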

[7] = qHTS assay to identify small molecule agonists of the vitamin D receptor (VDR) signaling pathway - cell viability counter screen (AID 743224); further: nearly all actives have a fitted effect of over 50% in size; further: potency means the concentration at half of the fitted maximal effect
How it was run: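 Counter screen run in the same wells as the VDR-bla reporter assay: CellTiter-Glo luminescence, 30 min at room temperature, after 16 h compound treatment at 37C of cells pre-plated for 4 h.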

[8] = molecular target: Vitamin D3 receptor (Homo sapiens) (UniProt P11473); assay: qHTS assay to identify small molecule antagonists of the vitamin D receptor (VDR) signaling pathway (AID 743223; active means well fitted inhibition curve with a large enough effect in the signal ratio in the repeat runs, not every such curve was filed as active; the % refers to the signal ratio)
How it was run: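 Cells carrying a VDR-driven beta-lactamase reporter (VDR-bla) were co-treated with compound and 3 nM final 1alpha,25-dihydroxyvitamin D3 for 16 h at 37C; reporter activity was measured as FRET substrate fluorescence after 2 h at room temperature.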

[9] = molecular target: Bile acid receptor (Homo sapiens) (UniProt Q96RI1); assay: qHTS assay to identify small molecule antagonists of the farnesoid-X-receptor (FXR) signaling pathway (AID 743217; active means well fitted inhibition curve with a large enough effect in the signal ratio in the repeat runs, not every such curve was filed as active; the % refers to the signal ratio; further: potency means the concentration at half of the fitted maximal effect)
Chain of Bile acid receptor (Homo sapiens) (Q96RI1 whole entry, looked up): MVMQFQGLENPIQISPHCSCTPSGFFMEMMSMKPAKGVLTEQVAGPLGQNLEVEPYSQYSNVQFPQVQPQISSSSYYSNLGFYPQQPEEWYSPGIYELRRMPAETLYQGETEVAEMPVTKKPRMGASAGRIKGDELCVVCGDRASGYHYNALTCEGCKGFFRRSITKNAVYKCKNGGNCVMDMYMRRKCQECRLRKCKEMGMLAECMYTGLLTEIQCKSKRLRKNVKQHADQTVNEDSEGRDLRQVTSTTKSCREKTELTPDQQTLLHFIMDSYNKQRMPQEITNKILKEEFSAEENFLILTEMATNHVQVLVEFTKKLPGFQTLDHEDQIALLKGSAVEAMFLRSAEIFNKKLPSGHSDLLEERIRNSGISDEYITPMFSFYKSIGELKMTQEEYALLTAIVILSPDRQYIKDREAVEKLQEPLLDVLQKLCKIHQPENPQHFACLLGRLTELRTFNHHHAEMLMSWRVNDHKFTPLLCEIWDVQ
How it was run: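 Antagonist mode: chenodeoxycholic acid at 50 uM final stimulates a UAS-driven beta-lactamase reporter in HEK 293T FXR-bla cells during 16 h, 37C compound exposure. Read-out is FRET substrate fluorescence after 2 h at room temperature.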

[10] = molecular target: Bile acid receptor (Homo sapiens) (UniProt Q96RI1); assay: qHTS assay to identify small molecule agonists of the farnesoid-X-receptor (FXR) signaling pathway (AID 743220; active means well fitted activation curve with a large enough effect in the signal ratio in the repeat runs, not every such curve was filed as active; the % refers to the signal ratio)
How it was run: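 FXR-UAS-bla HEK 293T cells carrying a UAS-driven beta-lactamase reporter were plated for 5 h at 37C/5% CO2, then exposed to DMSO-dissolved Tox21 10K compounds for 16 h at 37C. A LiveBLAzer B/G FRET substrate was loaded for 2 h at room temperature before fluorescence reading.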

SMILES	outcome [1]	Potency [2]	Potency [3]	Potency [4]	Potency [5]	outcome [6]	Potency [7]	outcome [8]	Potency [9]	outcome [10]
O=C1C(Cl)C(CCl)CN1c1cccc(C(F)(F)F)c1 (stereo not drawn)	inactive	inactive	inactive	inactive	inactive	inactive	inactive			
O=Cc1ccc(Cl)cc1Cl	inactive	inactive	inactive	inactive		inactive	inactive	inactive		
CCOP(=O)(OCC)O/C(=C/Cl)c1ccc(Cl)cc1Cl	inactive	inactive	inactive	inactive	inactive	inactive		inactive		
CCCCc1c(C)nc(NCC)nc1OS(=O)(=O)N(C)C	inactive	inactive	inactive	inactive	inactive	inactive	inactive	inactive		
CC(=O)NC1CCSC1=O (stereo not drawn)	inactive	inactive	inactive	inactive		inactive	inactive	inactive		
S=C=NCc1ccccc1	inactive	inactive		inactive		inactive		inactive		
C[N+](C)(C)CCCl	inactive	inactive	inactive	inactive	inactive		inactive	inactive		
COC(=O)C(Br)CBr (stereo not drawn)	inactive	inactive	inactive	inactive	inactive	inactive	inactive	inactive		
CCBr	inactive	inactive	inactive	inactive	inactive	inactive	inactive	inactive		
CS/C(C)=N/OC(=O)N(C)SN(C)C(=O)O/N=C(\C)SC	inactive	inactive		inactive	inactive		inactive		inactive	inactive
O=C(Nc1ccccc1)Nc1ccnc(Cl)c1	inactive	inactive		inactive	inactive	inactive				inactive
CC(C)N(CCC(C(N)=O)(c1ccccc1)c1ccccn1)C(C)C (stereo not drawn)	inactive	inactive	inactive	inactive	inactive	inactive	inactive	inactive		
O=[N+]([O-])C(Br)(CO)CO	inactive		inactive	inactive					inactive	inactive
COC(=O)c1cncn1C(C)c1ccccc1 (stereo not drawn)	inactive		inactive	inactive	inactive		inactive	inactive		
CC(C)(CCl)C(=O)Cl	inactive		inactive	inactive	inactive			inactive		
Nc1ccc(N=Nc2ccc(-c3ccc(N=Nc4c(S(=O)(=O)O)cc5cc(S(=O)(=O)O)c(N=Nc6ccccc6)c(O)c5c4N)cc3)cc2)c(N)c1	inactive							inactive		
CCOc1nc(F)cc2nc(S(=O)(=O)Nc3c(Cl)cccc3Cl)nn12	inactive			inactive	inactive		inactive		inactive	inactive
Cn1cc[n+](C)c1 (tested in a mixture with another compound)	inactive		inactive	inactive	inactive		inactive		inactive	inactive
Nc1nc(=S)[nH][nH]1	inactive		inactive	inactive		inactive		inactive		
CN1[C@@H]2CC[C@H]1CC(OC(=O)c1cc(Cl)cc(Cl)c1)C2 (stereo partly drawn)	inactive		inactive				inactive			
COP(=S)(Oc1cc(Cl)c(Br)cc1Cl)c1ccccc1 (stereo not drawn)	inactive	inactive			inactive	inactive	38.9 µM (active)	inactive		

SMILES	outcome [1]	Potency [2]	Potency [3]	Potency [4]	Potency [5]	outcome [6]	Potency [7]	outcome [8]	Potency [9]	outcome [10]
COC(=O)C(Cl)C(=O)OC	inactive		inactive		inactive					inactive
CC(O)(CS(=O)(=O)c1ccc(F)cc1)C(=O)Nc1ccc(C#N)c(C(F)(F)F)c1 (stereo not drawn)	inactive		inactive	inactive	inactive	inactive		inactive		
CCOc1ccc(C(C)(C)COCc2cccc(Oc3ccccc3)c2)cc1	inactive		inactive	inactive	inactive	inactive			inactive	inactive
N#Cc1ccc(Cl)cc1	inactive			inactive	inactive	inactive		inactive		
COc1c(C(C)(C)C)cc([N+](=O)[O-])c(C)c1[N+](=O)[O-]	inactive		inactive	inactive		inactive	inactive	inactive		
CCOP(=S)(Oc1ccc([N+](=O)[O-])cc1)c1ccccc1 (stereo not drawn)	inactive				inactive	inactive	inactive	inactive		
N#CCc1ccccc1	inactive		inactive	inactive	inactive	inactive	inactive	inactive		
O=[N+]([O-])c1ccc(F)c([N+](=O)[O-])c1	inactive		inactive	2.21 µM (active)		inactive		inactive	inactive	inactive
CCc1ccc(C(=O)NN(C(=O)c2cc(C)cc(C)c2)C(C)(C)C)cc1	inactive		inactive		inactive	inactive	inactive	inactive	54.9 µM (active)	
Clc1cc(Cl)c(Cl)c(Cl)c1	inactive		inactive		inactive	inactive	inactive	inactive		
Cc1ccc(N)cc1C	inactive		inactive	inactive	inactive	inactive	inactive	inactive		inactive
CN1C(=O)C(O)N=C(c2ccccc2)c2cc(Cl)ccc21 (stereo not drawn)	inactive			inactive	inactive					
O=Cc1ccc2c(c1)OCO2	inactive		inactive	inactive		inactive	inactive	inactive	inactive	inactive
O=C=Nc1ccc(Cl)cc1	inactive				inactive	inactive				
CC1Sc2c(C(=O)O)c(=O)c3cc(F)c(N4CCNCC4)cc3n21 (stereo not drawn)	inactive		inactive	inactive		inactive			inactive	inactive
CCOP(=S)(OCC)Oc1cc(Cl)c(Br)cc1Cl	inactive			inactive		inactive		inactive		inactive
COc1nn(C(=O)NS(=O)(=O)c2ccccc2OC(F)(F)F)c(=O)n1C	inactive		inactive	inactive	inactive	inactive	inactive	inactive	inactive	inactive
C=CC(=O)OCCCCO		inactive	inactive	inactive	inactive				inactive	inactive
CC1CC(CC2CCC(N)C(C)C2)CCC1N (stereo not drawn)	inactive		inactive			inactive	inactive			
CC(C)=CCOc1c2occc2cc2ccc(=O)oc12	inactive		inactive	inactive		inactive	inactive		inactive	inactive
CCCCCCC#N	inactive		inactive	inactive	inactive	inactive	inactive	inactive	inactive	inactive

SMILES	outcome [1]	Potency [2]	Potency [3]	Potency [4]	Potency [5]	outcome [6]	Potency [7]	outcome [8]	Potency [9]	outcome [10]
CC(C)N(C(=O)COc1nnc(C(F)(F)F)s1)c1ccc(F)cc1	inactive			inactive	inactive					inactive
C[C@H]1CNCCc2ccc(Cl)cc21	inactive		inactive	inactive	inactive	inactive	inactive	inactive	inactive	inactive
CCOP(=O)(OCC)Oc1ccc([N+](=O)[O-])cc1	inactive		inactive	inactive	inactive	inactive	inactive	inactive		inactive
Cc1ccccc1C(=O)Nc1cccc(OC(C)C)c1	inactive		inactive		inactive		inactive			
CCOC(=O)[C@]1(c2ccccc2)Oc2ccccc2[C@@H]1N	inactive			inactive	inactive	inactive				
CCC(Br)(CC)C(=O)NC(N)=O		inactive	inactive	inactive	inactive	inactive	inactive	inactive	inactive	inactive
C=CCC1([C@H](C)CCC)C(=O)NC(=O)NC1=O		inactive	inactive			inactive	inactive	inactive	inactive	inactive
O=[N+]([O-])c1ccccc1CCl		inactive	inactive	inactive	inactive	inactive	inactive		inactive	inactive
COC(=O)C(C)N(C(=O)Cc1ccccc1)c1c(C)cccc1C (stereo not drawn)		inactive	inactive	inactive	inactive			inactive		
C[C@@H]1CC[C@H]2[C@@H](C)C(=O)O[C@@H]3O[C@@]4(C)CC[C@@H]1[C@]32OO4		inactive		inactive	inactive	inactive	inactive		inactive	inactive
CCCN(CCC)c1c([N+](=O)[O-])cc(S(C)(=O)=O)cc1[N+](=O)[O-]		inactive	inactive	inactive	inactive		inactive			
O=[N+]([O-])c1cc(C(F)(F)F)cc([N+](=O)[O-])c1Cl		inactive	inactive		inactive	inactive	inactive		inactive	inactive
O=S(=O)(Cl)c1ccccc1		inactive		inactive	inactive	inactive	inactive	inactive	inactive	inactive
O=C(CBr)OCc1ccccc1		inactive	inactive	inactive		inactive		inactive	inactive	inactive
CC(Cl)C(C)Cl (stereo not drawn)		inactive	inactive	inactive	inactive		inactive		inactive	inactive
CC(=O)c1cc2c(cc1C)C(C)(C)C(C)CC2(C)C (stereo not drawn)		inactive	inactive	inactive				inactive		inactive
O=NN1CCCCCC1		inactive		inactive	inactive	inactive	inactive	inactive	inactive	inactive
II		inactive	inactive	inactive	inactive	inactive	inactive	inactive		
ClCc1cccc(Cl)c1		inactive	inactive	inactive	inactive	inactive	inactive	inactive	inactive	inactive
O=C(NC(=O)c1c(F)cccc1F)Nc1ccc(OC(F)(F)C(F)OC(F)(F)F)c(Cl)c1 (stereo not drawn)		inactive	inactive	inactive	inactive	inactive	inactive	inactive		
